The results in this text go back to PubChem BioAssay (NCI).

Where “and” joins values, the source holds several entries; their conditions need not be identical. Identical values can stand only once. The panel holds about 79,000 compounds, 15% with a hit somewhere; the sample as a whole holds those more often. The source holds several records for some structures; these can differ, active in one and inactive in another. Calls of active or inactive are those of the source. No stated cut-off is given here; in the data, active means growth inhibition above about 70%; inactive means the rest.

The nature of experiment [1]: NCI Yeast Anticancer Drug Screen. Data for the rad50 strain (AID 155).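 Further: 0% = growth of vehicle-only cultures of the same strain.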 The note with it: S. cerevisiae rad50 strain growth inhibition, stronger effect = higher value. The procedure, abridged: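 DNA repair mutant yeast, compound exposure, growth read-out; inhibition is taken relative to vehicle.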
Experiment [2] in a line: NCI Yeast Anticancer Drug Screen. Data for the mec2-1 strain (AID 157). The note with it: S. cerevisiae mec2-1 strain, stronger effect = higher value. The method in brief:
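Cells of the genetically defined mec2-1 yeast strain are incubated with test compound. Inhibition of growth is calculated against vehicle-treated controls.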

Experiment [3] can be described thus: NCI Yeast Anticancer Drug Screen. Data for the sgs1 mgt1 strain (AID 161).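 Further: 0% = growth of cultures given vehicle only.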 To be noted: S. cerevisiae sgs1 mgt1 strain, stronger effect = higher value. The procedure, abridged: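 Test agents were incubated with a DNA-repair-mutant yeast strain. Growth was then read and compared against vehicle-treated controls.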
Experiment [4] is described as follows: NCI Yeast Anticancer Drug Screen. Data for the cln2 rad14 strain (AID 165).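 Further: 0% = growth equal to vehicle treated cultures.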 The note with it: S. cerevisiae cln2 rad14 strain, stronger effect = higher value. The procedure, abridged:
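The screen exposed genetically defined yeast (cln2 rad14) to test compounds and scored growth inhibition relative to vehicle-treated controls.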

Experiment [5] is described as follows: NCI Yeast Anticancer Drug Screen. Data for the bub3 strain (AID 167). To be noted: S. cerevisiae bub3 mutant strain, stronger effect = higher value. The method in brief: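 In this screen, a yeast mutant lacking normal mitotic checkpoint function is challenged with compound. Relative growth versus vehicle gives the inhibition value.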
Experiment [6] can be described thus: NCI Yeast Anticancer Drug Screen. Data for the mlh1 rad18 strain (AID 175). To be noted: S. cerevisiae mlh1 rad18 strain growth inhibition, stronger effect = higher value. The method in brief:
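Compound-treated yeast growth, normalised to vehicle controls. Strain bears defined DNA repair mutations.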

The mark [7] stands for this setting: at 5.0 µM (retest, dose inferred, filed as 0.5).
Setting [8] is: at 50.0 µM (retest, dose inferred, filed as 5.0).

Take `CCCCN(CCCC)C(Cl)=Nc1ccccc1`: the growth inhibition is 35% (inactive) in experiment [1] (setting [7]); 32% (inactive) in experiment [1] (setting [8]); 80.9% (active) in experiment [1] (at 50.0 µM); 29% (inactive) in experiment [2] (setting [7]); 24% (inactive) in experiment [2] (setting [8]); 87.1% (active) in experiment [2] (at 50.0 µM). Besides, the growth inhibition in experiment [3] (setting [7]) is 31% (inactive); in experiment [3] (setting [8]) it was 30% (inactive); in experiment [3] (at 50.0 µM) it was 88.2% (active); in experiment [4] (setting [7]) it was 17% (inactive); in experiment [4] (setting [8]), 19% (inactive); in experiment [4] (at 50.0 µM), 81% (active). Moreover, the growth inhibition is 33% (inactive) in experiment [5] (setting [7]); 38% (inactive) in experiment [5] (setting [8]); 82.4% (active) in experiment [5] (at 50.0 µM); 39% (inactive) in experiment [6] (setting [7]); 57% (inactive) in experiment [6] (setting [8]); 77.4% (active) in experiment [6] (at 50.0 µM).

For the compound `O=NC1C(Cl)C2CC1C1C(Br)C(Br)CC21` (stereo unspecified), the growth inhibition is 4% (inactive) and 3% (inactive) in experiment [1] (setting [7]); 4% (inactive) and 46% (inactive) in experiment [1] (setting [8]); 3.2% (inactive) and 55.5% (inactive) and 48.2% (inactive) in experiment [1] (at 50.0 µM); 23% (inactive) and 4% (inactive) in experiment [2] (setting [7]); 2% (inactive) and 22% (inactive) in experiment [2] (setting [8]); 1.4% (inactive) and 32.1% (inactive) and 34% (inactive) in experiment [2] (at 50.0 µM). Besides, the growth inhibition is -3% (inactive) and -2% (inactive) in experiment [3] (setting [7]); 2% (inactive) and 29% (inactive) in experiment [3] (setting [8]); 19.9% (inactive) and 66.5% (inactive) and 56.3% (inactive) in experiment [3] (at 50.0 µM); 1% (inactive) and 0% (inactive) in experiment [4] (setting [7]); 1% (inactive) and 16% (inactive) in experiment [4] (setting [8]); -26.6% (inactive) and 7.1% (inactive) and 6.65% (inactive) in experiment [4] (at 50.0 µM). Further, the growth inhibition was 4% (inactive) and 0% (inactive) in experiment [5] (setting [7]); -7% (inactive) and 7% (inactive) in experiment [5] (setting [8]); -5.1% (inactive) and 11.2% (inactive) and 8.2% (inactive) in experiment [5] (at 50.0 µM); 6% (inactive) and 4% (inactive) in experiment [6] (setting [7]); 31% (inactive) and 52% (inactive) in experiment [6] (setting [8]); 30.6% (inactive) and 69.8% (inactive) and 59.1% (inactive) in experiment [6] (at 50.0 µM).

Take `CS(=O)(=O)OC1CC(n2ccc(=O)[nH]c2=O)OC1COC(c1ccccc1)(c1ccccc1)c1ccccc1` (stereo unspecified): the growth inhibition is -14% (inactive) in experiment [1] (setting [7]); 95% (active) in experiment [1] (setting [8]); 14.9% (inactive) and 97% (active) in experiment [1] (at 50.0 µM); -4% (inactive) in experiment [2] (setting [7]); 95% (active) in experiment [2] (setting [8]); -4.6% (inactive) and 97% (active) in experiment [2] (at 50.0 µM). Moreover, the growth inhibition in experiment [3] (setting [7]) was -17% (inactive); in experiment [3] (setting [8]), 54% (inactive); in experiment [3] (at 50.0 µM), 11.3% (inactive) and 50.5% (inactive); in experiment [4] (setting [7]), 0% (inactive); in experiment [4] (setting [8]) it was 92% (active); in experiment [4] (at 50.0 µM), 2.9% (inactive) and 96.3% (active). The growth inhibition in experiment [5] (setting [7]) is -3% (inactive); in experiment [5] (setting [8]) it was 86% (active); in experiment [5] (at 50.0 µM) it was 7.25% (inactive) and 97.8% (active); in experiment [6] (setting [7]), 0% (inactive); in experiment [6] (setting [8]) it was 97% (active); in experiment [6] (at 50.0 µM), 5.6% (inactive) and 97% (active).

For the compound `CO[C@H](C(=O)[C@@H](O)[C@@H](C)O)[C@@H]1Cc2cc3cc(OC4CC(OC5CC(O)C(O)C(C)O5)C(O)C(C)O4)c(C)c(O)c3c(O)c2C(=O)[C@H]1OC1CC(OC2CC(OC3CC(C)(O)C(O)C(C)O3)C(O)C(C)O2)C(O)C(C)O1` (stereo partly specified), the growth inhibition is 12% (inactive) in experiment [1] (setting [7]); 77% (active) in experiment [1] (setting [8]); 72.1% (active) and 5.15% (inactive) in experiment [1] (at 50.0 µM); 7% (inactive) in experiment [2] (setting [7]); 39% (inactive) in experiment [2] (setting [8]); 33% (inactive) and -0.5% (inactive) in experiment [2] (at 50.0 µM). In addition, the growth inhibition in experiment [3] (setting [7]) was 6% (inactive); in experiment [3] (setting [8]), 37% (inactive); in experiment [3] (at 50.0 µM), 62.4% (inactive) and 17.8% (inactive); in experiment [4] (setting [7]) it was 21% (inactive); in experiment [4] (setting [8]) it was 47% (inactive); in experiment [4] (at 50.0 µM), 93.2% (active) and 11.2% (inactive). Also, the growth inhibition in experiment [5] (setting [7]) is -2% (inactive); in experiment [5] (setting [8]), 43% (inactive); in experiment [5] (at 50.0 µM) it was 44.5% (inactive) and 24.1% (inactive); in experiment [6] (setting [7]) it was 4% (inactive); in experiment [6] (setting [8]), 33% (inactive); in experiment [6] (at 50.0 µM), 41.5% (inactive) and 14.4% (inactive).

In the case of `c1ccc(N=c2cnc3c(ccc4ccccc43)o2)cc1`, the growth inhibition was 97% (active) in experiment [1] (setting [7]); 93% (active) in experiment [1] (setting [8]); 93.5% (active) in experiment [1] (at 50.0 µM); 97% (active) in experiment [2] (setting [7]); 96% (active) in experiment [2] (setting [8]); 95.5% (active) in experiment [2] (at 50.0 µM). The growth inhibition in experiment [3] (setting [7]) is 96% (active); in experiment [3] (setting [8]) it was 95% (active); in experiment [3] (at 50.0 µM), 94.2% (active); in experiment [4] (setting [7]) it was 99% (active); in experiment [4] (setting [8]), 98% (active); in experiment [4] (at 50.0 µM), 98.6% (active). In addition, the growth inhibition is 64% (inactive) in experiment [5] (setting [7]); 84% (active) in experiment [5] (setting [8]); 79.2% (active) in experiment [5] (at 50.0 µM); 97% (active) in experiment [6] (setting [7]); 96% (active) in experiment [6] (setting [8]); 96.8% (active) in experiment [6] (at 50.0 µM).

As to `CCOC(=O)C1=C(C(=O)c2ccc(OC)cc2)C(c2c(Cl)cccc2Cl)C(C(=O)c2ccc(OC)cc2)=C(C(=O)OCC)N1`, the growth inhibition in experiment [1] (setting [7]) was 8% (inactive); in experiment [1] (setting [8]), 19% (inactive); in experiment [1] (at 50.0 µM), 53.9% (inactive); in experiment [2] (setting [7]), 6% (inactive); in experiment [2] (setting [8]), 35% (inactive); in experiment [2] (at 50.0 µM), 71% (active). Besides, the growth inhibition in experiment [3] (setting [7]) is 19% (inactive); in experiment [3] (setting [8]), -5% (inactive); in experiment [3] (at 50.0 µM) it was 70.3% (active); in experiment [4] (setting [7]), -19% (inactive); in experiment [4] (setting [8]), 18% (inactive); in experiment [4] (at 50.0 µM) it was 88.2% (active). The growth inhibition in experiment [5] (setting [7]) was 14% (inactive); in experiment [5] (setting [8]) it was 7% (inactive); in experiment [5] (at 50.0 µM), 88.7% (active); in experiment [6] (setting [7]), 6% (inactive); in experiment [6] (setting [8]), 0% (inactive); in experiment [6] (at 50.0 µM), 81.8% (active).

On to `CCCCCCCCCC(=O)c1ccc(O)c(O)c1O`, for which the growth inhibition in experiment [1] (setting [7]) was 99% (active); in experiment [1] (setting [8]) it was 98% (active); in experiment [1] (at 50.0 µM) it was 90.3% (active); in experiment [2] (setting [7]), 99% (active); in experiment [2] (setting [8]), 98% (active); in experiment [2] (at 50.0 µM) it was 91.8% (active). The growth inhibition was 44% (inactive) in experiment [3] (setting [7]); 94% (active) in experiment [3] (setting [8]); 93.1% (active) in experiment [3] (at 50.0 µM); 63% (inactive) in experiment [4] (setting [7]); 96% (active) in experiment [4] (setting [8]); 91.1% (active) in experiment [4] (at 50.0 µM). For the same compound, the growth inhibition in experiment [5] (setting [7]) was 77% (active); in experiment [5] (setting [8]) it was 79% (active); in experiment [5] (at 50.0 µM), 90.5% (active); in experiment [6] (setting [7]) it was 100% (active); in experiment [6] (setting [8]), 99% (active); in experiment [6] (at 50.0 µM) it was 89.7% (active).
